60 sequences from the OligoGym collection can be followed below.

Among the targets are DMKN; DMRTC2; DMXL1; DMRT3; DNAJC13; DNTTIP1; DOCK1; DNMT3L; DOCK11; DPRX; DTX3L; DUSP3; DUSP22.
Assay in all cases: pooled miR-30 sensor sort-seq; sequence = guide strand
What all share (details): shRNA
Further: reference of the scale not given here.

TCGAATGACATCTTCTGCCTGT came in with a sensor-assay potency score (higher = more potent) with DMKN of 0.442. TTTGTGACACTCGCAAGCCTGG returned a sensor-assay potency score (higher = more potent) in the assay with DMRTC2 of -0.968. In the assay with DMKN, TTGTAGTTCTGATCGGCTCTGC showed a sensor-assay potency score (higher = more potent) of 0.13. Still for that read-out and setting: the value for TTGTTGTCACCATTGCTGCCAC was -0.584. For TCAGAGTTGAGTGTGTGCGGGG, in the assay with DMRTC2, the sensor-assay potency score (higher = more potent) was -0.0492. TGCCTGTCTGCCAATCTCGTGC registered a sensor-assay potency score (higher = more potent) with DMKN of -0.915. In the assay with DMXL1, TTCTATATCATCATCTACCCAA registered a sensor-assay potency score (higher = more potent) of -0.207. As to TTGCAACAGAACCACTTCCTTT, in the assay with DMRT3, the sensor-assay potency score (higher = more potent) is -0.544. The sequence TCAGTACTGGGTGAGATCCTGG yielded a sensor-assay potency score (higher = more potent) with DMRTC2 of -0.163. In turn, ATTACTTACACATTCTACTTTA registered a sensor-assay potency score (higher = more potent) with DMXL1 of -0.377. For the sequence TACATTTCTAAATAGTATCTAC, the sensor-assay potency score (higher = more potent) with DMXL1 was -0.076.

TTGTGACACTCGCAAGCCTGGA displayed a sensor-assay potency score (higher = more potent) in the assay with DMRTC2 of -1.29. Sequence TTTTCTACTTCTTTCTTCCAGG yielded a sensor-assay potency score (higher = more potent) in the assay with DNAJC13 of -0.404. As for TTCCTCTAGCTTCAGATCCAGG, the sensor-assay potency score (higher = more potent) with DNTTIP1 is -1.66. In turn, TTCTTTGTTCTCGTCGTGCATG showed a sensor-assay potency score (higher = more potent) with DOCK1 of -1.13. Still for that read-out and setting: the value for TTTCACATCGTTGACGATCGTT was -0.0463.

For TGAACCTGGAGACTTCCGCAGC, the sensor-assay potency score (higher = more potent) in the assay with DNMT3L was -0.928. In the case of TTTAGCTGTCCTGTGCACCTTC, the sensor-assay potency score (higher = more potent) with DOCK11 was determined as 0.773. For the sequence TTCGACTTCATGATCCAGCTTG, the sensor-assay potency score (higher = more potent) with DOCK1 stood at 0.58. TGAGTCACTACAAACTCGCTCA came in with a sensor-assay potency score (higher = more potent) with DNTTIP1 of -0.249.

As to TATCTTGTGTTGACCAAGGTTG, the sensor-assay potency score (higher = more potent) in the assay with DOCK1 was -0.193. TTGAACTAAACTGTCGGTGTTG registered a sensor-assay potency score (higher = more potent) with DOCK11 of -0.114.

In turn, TTACAATCTGCTCTGACACTGG displayed a sensor-assay potency score (higher = more potent) in the assay with DOCK1 of 0.172.

For TTAACAGTCTCAAACCAGCGTG, the sensor-assay potency score (higher = more potent) with DOCK1 is -0.984.

Regarding TTCTTGAACTAAACTGTCGGTG, the sensor-assay potency score (higher = more potent) in the assay with DOCK11 is -0.436.

In the case of TTGATCTTCTTTAATTAGCCGC, in the assay with DOCK11, the sensor-assay potency score (higher = more potent) is -0.638. Turning to TAGAACCACATGCTAGTCTGGG, the sensor-assay potency score (higher = more potent) with DNTTIP1 was -0.495. As to TACATCATCACTACACAGCTTC, in the assay with DOCK1, the sensor-assay potency score (higher = more potent) turned out to be 0.384. TACTTGTTGAAGACAGTCTGGA: in the assay with DNTTIP1, the sensor-assay potency score (higher = more potent) is 0.302.

The sequence TTGTACTGTTCGTCTCCTCTGC returned a sensor-assay potency score (higher = more potent) in the assay with DOCK1 of 0.121. Turning to TTTGGTTTCCATACCATGCCGG, the sensor-assay potency score (higher = more potent) with DNTTIP1 is -0.318.

As for TTAGACTTTTTTCGTAACGTGT, the sensor-assay potency score (higher = more potent) with DOCK1 was -0.535. In turn, TTGATGTAGATTCTTCCTCTGG registered a sensor-assay potency score (higher = more potent) in the assay with DNTTIP1 of -0.475. Consider TTCACTATAATGGACATCCATC, for which, in the assay with DOCK11, the sensor-assay potency score (higher = more potent) is -1.02. Same read-out and setting: the result for TAAACTGTCGGTGTTGATCTGA reads 0.463. TTTCGTTCTCATACTGCTCGGC came in with a sensor-assay potency score (higher = more potent) with DOCK1 of 0.184. Consider TATACTTTCTCATCTTCTCCAC, for which the sensor-assay potency score (higher = more potent) with DNTTIP1 stood at 0.0054. In the assay with DOCK1, TTAGAGTCCTGTGATGACCTGT returned a sensor-assay potency score (higher = more potent) of 0.59.

Sequence TTGGTTTCCATACCATGCCGGC returned a sensor-assay potency score (higher = more potent) with DNTTIP1 of -0.684. TTTATCATTATGTTCCAAGGGT: the sensor-assay potency score (higher = more potent) with DNTTIP1 was 0.164. In turn, TATTATATCTGTTACATCCATC gave a sensor-assay potency score (higher = more potent) in the assay with DOCK1 of -0.566. Still for that read-out and setting: the value for TTGTCTGTTAATATCTATGTTC was -0.583. TGATCTTAGATAACTATCCAAG yielded a sensor-assay potency score (higher = more potent) with DOCK11 of -1.04. The sequence TTTCTTGAACTAAACTGTCGGT came in with a sensor-assay potency score (higher = more potent) with DOCK11 of 0.142. Still for that read-out and setting: the result for TTCTCTTCCAACAAGTATGTGG reads -0.568. As for TCATCGTACACAGACACCGTGA, the sensor-assay potency score (higher = more potent) in the assay with DOCK1 is -0.406. In the assay with DNTTIP1, TTTCAATTCCTCTAGCTTCAGA gave a sensor-assay potency score (higher = more potent) of -0.665. Still for that read-out and setting: the result for TGAAACTTGTTGTCATCTGTGA reads 0.435. The sequence TTCAATATTGCTATCATCGTAG gave a sensor-assay potency score (higher = more potent) in the assay with DOCK11 of 0.383. In the assay with DOCK11, TTTTGTATGCATAACTTCCAGA yielded a sensor-assay potency score (higher = more potent) of -0.169. Regarding TTCACATCGTTGACGATCGTTG, the sensor-assay potency score (higher = more potent) with DOCK1 is -0.549. With TTGCTTTATGCAACCAGCCTTG, the sensor-assay potency score (higher = more potent) with DOCK11 is -0.849. The sequence AACACTTTTGTCAACTTCGTGT gave a sensor-assay potency score (higher = more potent) with DOCK1 of 0.131. Consider TTTTTGATGAATATGCTTGCAT, for which, in the assay with DPRX, the sensor-assay potency score (higher = more potent) is 0.217. TTGTGGTGAATATCATTCCAAG: in the assay with DTX3L, the sensor-assay potency score (higher = more potent) is -1.27. The sequence TAGAACATACTGCTTCGCCTTT had a sensor-assay potency score (higher = more potent) with DTX3L of -0.506. TTGAGGTCTCGTGTTCTTCTTT came in with a sensor-assay potency score (higher = more potent) with DTX3L of -0.195.

For ATTGGTGTTGACGTGCATGAAG, the sensor-assay potency score (higher = more potent) in the assay with DUSP3 was -1.24. Sequence TTAGTTCTCAACATAAACATGA showed a sensor-assay potency score (higher = more potent) with DUSP22 of -0.0599. In the assay with DUSP3, TCTGTCATTGAGCTGGCAGAGC showed a sensor-assay potency score (higher = more potent) of -1.17.
